An excerpt weighted towards active compounds, which were near 0.44% of everything screened.
YopH PTP inh – YopH tyrosine phosphatase inhibitors, primary screen, biochemical, fluorescence Ex485/Em525. YopH tyrosine phosphatase [Yersinia enterocolitica]. inhibition, % (no concentration beside the values). 140,000 tested, 0.16% active. AID 898, 2007; in the data active = inhibition above about 50%
RmlCD inh mix – RmlC and RmlD coupled enzyme inhibitors, primary screen, biochemical, 384-well, compound mixtures, retest | 110,000 tested, 0.39% active | RmlC/RmlD coupled enzyme inhibition, 384-well mixture HTS | inhibition, % at 5.5 µM; in the data active = inhibition above about 30%, passing the limit was not always enough
RmlCD fluor art – counter-screen for RmlC/RmlD inhibitors: fluorescence artifact, dose response, artefact control, biochemical | shares compounds with RmlCD inh mix | RmlC/RmlD assay fluorescence artifact counter-screen | calls only | 360 tested, 96% active; call rule not given here;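 note: compound alone with no enzyme and no substrates present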
The depositor's hits bear a star; i = inactive; ? = inconclusive; . = not tested or not shown; + = active, no number.

SMILES	YopH PTP inh	RmlCD inh mix	RmlCD fluor art
CCOC(=O)c1c(N)n(CCN2CCCCC2)c2nc3ccccc3nc12	-21	38*	+
NNc1nnc(-c2ccccc2)c(-c2ccccc2)n1	-19	5	.
CCN(CC)Cc1c(O)ccc2c(C)c(CC(=O)OC)c(=O)oc12	-3	110*	+
CCC1CCc2c(sc(NC(=O)c3ccco3)c2C(N)=O)C1 (centres undefined)	-10	-3	.
CCOc1ccccc1Oc1c(C)oc2c(CN3CCN(C)CC3)c(O)ccc2c1=O	-15	19	.
COc1ccc(-c2cn3cccnc3n2)cc1NC(=O)c1cccs1	-31	.	.
COc1ccc2cc3cc(C(=O)NC(C)C)oc3nc2c1	-1	96*	+
COC(=O)c1c(N)n(CCCN2CCOCC2)c2nc3ccccc3nc12	-17	-6	.
CC1=CC(C)(C)N(C(=O)CSc2nnc(-c3ccc(C)cc3)o2)c2ccc(C)cc21	4	-15	.
Cc1cc(=O)oc2c(CN(CC(C)C)CC(C)C)c(O)ccc12	-31	105*	+
CC1CC(C)CN(C(=O)CSc2nc(Cc3cccs3)nc3ccccc23)C1 (centres undefined)	-1	14	.
COC(=O)Cc1c(C)c2ccc(OCc3nn[nH]n3)cc2oc1=O	8	31	.
CC1CCCCN1C(=O)Cn1cc(/C=C2/C(=O)Nc3ccccc32)c2ccccc21 (centres undefined)	8	9	.
Nc1cccc(-c2nc3cc(S(=O)(=O)c4ccc5oc(-c6cccc(N)c6)nc5c4)ccc3o2)c1	4	46*	+
Cc1ccc2nc(-c3cccc(S(=O)(=O)N(C)C)c3)cn2c1	-31	10	.
CCCCCn1nc(C)c(/C=N\NC(=O)c2cc(C)oc2C)c1C	7	-16	.
Cc1cc(C)c(C)c(S(=O)(=O)ON2C(=O)c3ccccc3C2=O)c1C	-56	114*	+
CCSc1nnc(NC(=O)CSc2nc3c(cc2C#N)CCCC3)s1	-25	?	.
COc1ccc(NC(=O)CC2C(=O)N(c3ccc(F)cc3)C(=S)N2NC(=O)c2ccccc2)cc1 (centres undefined)	-30	.	.
Cc1ccc(CCc2nnc(SCC(=O)Nc3cccc(Cl)c3)n2-c2ccccc2)o1	-38	.	.
Cn1ccnc1SCC(=O)Nc1cc(S(=O)(=O)N2CCOCC2)ccc1Cl	-36	.	.
CCOC(=O)CC(=O)CSc1nc2c(cc1C#N)CCCCCC2	.	64*	+
O=C(NCCN1CCOCC1)c1ccc2c(c1)N(Cc1ccccc1)CCS2	-43	18	.
O=[N+]([O-])c1ccc(Cl)cc1NCCCN1CCOCC1	-4	.	.
CN(C)C(=O)COC(=O)c1cc(Cl)cc(Cl)c1N	-14	36*	+
SMILES	YopH PTP inh	RmlCD inh mix	RmlCD fluor art
CCOc1ccc2nc(NC(=O)c3cccc(-c4cc5ccccc5oc4=O)c3)sc2c1	-4	.	.
Cc1ccc(-n2nnnc2SCC(=O)N2CC(=O)Nc3ccccc32)cc1	10	-8	.
Cc1ccc2c(c1)CC1(CN2C)C(=O)OC2(CCCCC2)OC1=O	-6	-8	.
CC(=O)Oc1ccc2c(C)cc(=O)oc2c1	-11	+	+
CCCNc1nc(-c2cc(C(=O)Nc3ccccc3)on2)cc(C(C)C)n1	.	-18	.
CCCCCCc1cc2cc(-c3nnc(-c4cc(OC)c(OC)c(OC)c4)o3)c(=O)oc2cc1O	-10	69*	.
C=CCON1C(=O)c2ccccc2C1=O	-21	-10	.
COC(=O)c1cccc(C23CC4(C2)[C@H](CN(Cc2ccc(C(F)(F)F)cc2)[C@@H]4c2ccccc2)C3c2ccc(C(F)(F)F)cc2)c1 (some centres undefined)	.	-11	.
COc1cc(O)c(C(CCN2CCN(c3ccccc3)CC2)c2cc(OC)c(OC)c(OC)c2)c(OC)c1 (centres undefined)	.	-7	.
CCOC(=O)c1cc2c(=O)n3cccc(C)c3nc2n(Cc2ccco2)c1=NC(=O)c1ccccc1	-10	36*	+
COc1cc(OC)c(-c2cc(C(=O)O)ccc2OC)c(OC)c1	-32	.	.
O=c1cc(O)c2ccc(O)cc2o1	.	104	.
CCCc1cc(N2CCN(C(=O)c3ccco3)CC2)n2c(nc3ccccc32)c1C#N	4	39*	+
O=C(O)C1=C[C@H](c2coc3ccccc3c2=O)C[C@H](OCc2ccc(CO)cc2)O1	.	1	.
CCCCCCc1cc2cc(S(=O)(=O)c3ccc(F)cc3)c(=O)oc2cc1O	-4	.	.
O=C(N[C@@H](Cc1ccc(O)cc1)C(=O)O)c1ccc(C(F)(F)F)cc1	.	7	.
CCC(C)C(NS(=O)(=O)c1ccc(C)cc1)C(=O)Oc1ccc2c3c(c(=O)oc2c1)CCC3 (centres undefined)	-34	17	.
O=[N+]([O-])c1ccc(/C=N/NC(=S)Nc2ccccc2C(F)(F)F)o1	-11	.	.
CCOCC(=O)Nc1cc(-c2cn3cccnc3n2)ccc1C	-40	107*	+
COC(C/C=C\[C@H](O)[C@H](C)OCc1ccccc1)OC	.	4	.
Cc1c(C(N)=O)sc2ncn(CC(=O)N3CCC(C)CC3)c(=O)c12	6	9	.

From PubChem BioAssay
